# Measurements: PubChem BioAssay (Tox21)
# Inconclusive results are not listed. Entries that show only a call come without a potency. The source made the active and inactive calls. The call rests on the fitted dose curve; in most records, active means well fitted cell-killing curve with a large enough effect in the repeat runs; inconclusive means weak or mixed curves, or effect the other way; inactive means flat fitted curve, though single readings scatter.
# Assay: qHTS assay to identify small molecule that activate the aryl hydrocarbon receptor (AhR) signaling pathway - cell viability counter screen (AID 743086); further: nearly all actives have a fitted effect of over 45% in size
# Settings: HepG2-AhR-luc viability, CellTiter-Fluor, 24 h; series mostly up to 70.3 µM
# From the text: U.S. Tox21 Program National Center for Advancing Translational Sciences [NCATS] NIH Chemical Genomics Center [NCGC] U.S. Environmental Protection Agency [EPA] National Institutes of Environmental Health Sciences [NIEHS] National Toxicology Program [NTP] U.S. Food and Drug Administration [FDA] Tox21 Assay overview: The Aryl hydrocarbon Receptor (AhR), a member of the family of basic helix-loop-helix transcription factors, is crucial to adaptive responses to environmental changes. AhR mediates cellular responses to environmental pollutants such as aromatic hydrocarbons through induction of phase I and II enzymes but also interacts with other nuclear receptor signaling pathways A cell based HepG2-AhR-luc assay (HG2L7.5c1 cell line, developed by Dr. Michael S. Denison, University of California at Davis) was used to assess the activation of AhR. HepG2 (human hepatocellular carcinoma) cells were stably transfected with an Ah receptor-responsive firefly luciferase reporter gene plasmid containing 20 dioxin responsive elements and luciferase reporter gene. Increased luciferase activity can be used to identify the compounds that induce AhR activation. The cytotoxicity of the compounds screened against the HepG2-AhR-luc cell line was tested in parallel by measuring the cell viability using CellTiter-Fluor assay in the same wells.
# Tox21 Assay Protocol Summary: 4000 cells in 5 uL/well were dispensed into white wall/solid bottom 1536-well plates using a Multidrop Combi (Thermo Fisher Scientific Inc., Waltham, MA) dispenser. After the assay plates were incubated at 37C for 5 h, 23 nL of compound or DMSO vehicle was transferred to the assay plates by a pintool station (Kalypsys, San Diego, CA). The plates were incubated at 37C for 24 hr. For cell viability measurement, 1 ul/well of CellTiter-Fluor reagent (Promega, Madison, WI) was added into the assay plates using a Flying Reagent Dispenser (FRD) (Aurora Discovery, CA),and then the assay plates were incubated at 37C for 30 min. The fluorescence intensity in the plates was measured using a ViewLux plate reader (PerkinElmer, Shelton, CT), followed by the addition of 4 uL of ONE-Glo Luciferase Assay reagent (Promega) using an FRD (Aurora Discovery). After the assay plates were incubated at room temperature for 30 min, luminescence intensity was measured using a ViewLux plate reader (Perkin Elmer).
# Potency means the concentration at half of the fitted maximal effect.
row,Structure (SMILES),Potency
1,CN1CCc2c(c3ccccc3n2Cc2ccccc2)C1,inactive
2,CCCCC(=O)N(Cc1ccc(-c2ccccc2-c2nn[nH]n2)cc1)[C@@H](C(=O)O)C(C)C,inactive
3,C[C@]12CCC(=O)C=C1CC[C@@H]1[C@@H]2[C@@H](O)C[C@@]2(C)[C@H]1CC[C@]2(O)C(=O)COP(=O)(O)O,inactive
4,CCCCC(C)(O)C/C=C/[C@H]1[C@H](O)CC(=O)[C@@H]1CCCCCCC(=O)OC (stereo not given in full),inactive
5,CCCCC(O)c1ccccc1 (stereo not given),inactive
6,O=C(O[C@H]1CN2CCC1CC2)N1CCc2ccccc2[C@@H]1c1ccccc1,inactive
7,CCCCCCCC(=O)CC[C@@H]1[C@@H](C/C=C\CCCC(=O)OC(C)C)[C@@H](O)C[C@H]1O,inactive
8,CC(C)(CO)[C@@H](O)C(=O)NCCCC(=O)O,inactive
9,CC(=O)O[C@H]1C[C@@]2(C)[C@@H](C[C@@H](O)[C@H]3[C@@]4(C)CC[C@@H](O)[C@@H](C)[C@@H]4CC[C@@]32C)/C1=C(\CCC=C(C)C)C(=O)O,inactive
10,O=P(O)(O)OC(CO)CO,inactive
11,C#C[C@]1(O)CC[C@H]2[C@@H]3CCC4=CCCC[C@@H]4[C@H]3C(=C)C[C@@]21CC,inactive
12,CO/N=C(\C(=O)N[C@@H]1C(=O)N2C(C(=O)O)=C(CSC(=O)c3ccco3)CS[C@H]12)c1csc(N)n1,inactive
13,C#C[C@]1(O)CC[C@H]2[C@@H]3CCC4=C(CCC(=O)C4)[C@H]3CC[C@@]21C,inactive
14,CCCCCCC(=O)O[C@H]1CC[C@H]2[C@@H]3CCc4cc(O)ccc4[C@H]3CC[C@]12C,inactive
15,C=CC[C@@H]1/C=C(\C)C[C@H](C)C[C@H](OC)[C@H]2O[C@@](O)(C(=O)C(=O)N3CCCC[C@H]3C(=O)O[C@H](/C(C)=C/[C@@H]3CC[C@@H](O)[C@H](OC)C3)[C@H](C)[C@@H](O)CC1=O)[C@H](C)C[C@@H]2OC,inactive
16,CCOC(=O)Oc1c(OC)cc(C(=O)O[C@@H]2C[C@@H]3CN4CCc5c([nH]c6cc(OC)ccc56)[C@H]4C[C@@H]3[C@H](C(=O)OC)[C@H]2OC)cc1OC,inactive
17,CC#CCC(C)[C@H](O)/C=C/[C@@H]1[C@H]2C/C(=C/CCCC(=O)O)C[C@H]2C[C@H]1O (stereo not given in full),inactive
18,CCOC(=O)c1c[nH]c2cc(OCC(C)C)c(OCC(C)C)cc2c1=O,inactive
19,CO/N=C(\C(=O)N[C@@H]1C(=O)N2C(C(=O)OCOC(=O)C(C)(C)C)=C(/C=C\c3scnc3C)CS[C@H]12)c1csc(N)n1,inactive
20,CCCCC(=O)O[C@H]1CC[C@H]2[C@@H]3CCc4cc(O)ccc4[C@H]3CC[C@]12C,inactive

row,Structure (SMILES),Potency
1,O=C(O)C1=C(CSc2nnnn2CS(=O)(=O)O)CS[C@@H]2[C@H](NC(=O)[C@H](O)c3ccccc3)C(=O)N12,inactive
2,CCCCCCCCCCCCCCCCCCCCCC(=O)Nc1ccn([C@@H]2O[C@H](CO)[C@@H](O)[C@@H]2O)c(=O)n1,inactive
3,O=C(Cn1c(=O)sc2ccc(Cl)cc21)N1CCN(CCO)CC1,inactive
4,CCOC(=O)O[C@]1(C(=O)COC(=O)CC)CC[C@H]2[C@@H]3CCC4=CC(=O)C=C[C@]4(C)[C@H]3[C@@H](O)C[C@@]21C,inactive
5,CC1C(=O)CC2C3(C)CCC2(C(C)C(=O)O)C(=O)C13 (stereo not given),inactive
6,NCCCC[C@H](N)C(=O)O,inactive
7,C=C1C(=O)O[C@H]2[C@H]1CC/C(C)=C\CC[C@@]1(C)O[C@@H]21,16.8 µM (active)
8,CCCCCCCN(CC)CCCC(O)c1ccc(NS(C)(=O)=O)cc1 (stereo not given),inactive
9,CO[C@H]1O[C@@H]2O[C@@]3(C)CC[C@H]4[C@H](C)CC[C@@H]([C@H]1C)[C@@]24OO3,inactive
10,CCCCCCCCCCCCCCCCCC[N+](C)(C)CCC[Si](OC)(OC)OC,inactive
11,COc1ccc(C[C@H](C)NC[C@@H](O)c2ccc(O)c(NC=O)c2)cc1,inactive
12,C=CCOc1ccc(CC(=O)O)cc1Cl,inactive
13,CC(O)[C@H]1CC[C@H]2[C@@H]3CC[C@@H]4C[C@@H](O)CC[C@]4(C)[C@H]3CC[C@]12C (stereo not given in full),inactive
14,O=P(O)(O)OC[C@H]1O[C@](O)(COP(=O)(O)O)[C@@H](O)[C@@H]1O,inactive
15,NC(Cc1ccccc1)C(=O)O (stereo not given),inactive
16,C[C@]12C=CC(=O)C=C1CC[C@@H]1[C@@H]2[C@@H](O)C[C@@]2(C)[C@H]1CC[C@]2(O)C(=O)COC(=O)CCC(=O)O,inactive
17,OCC(S)CS (stereo not given),inactive
18,COCC(=O)Nc1cc(Sc2ccccc2)ccc1N=C(NC(=O)OC)NC(=O)OC,inactive
19,O=C(O)[C@@H](O)[C@H](O)[C@H](O)[C@@H](O)C(=O)O (tested in a mixture with another compound),inactive
20,CCCCCc1ccc(C)cc1O,inactive
